The full list was thinned out, with hits kept by preference.
RBX1-CUL1 inh – inhibitors of human ROC1-CUL1 ubiquitin ligase activity. 0.6% of 140,000 active. inhibition, % at 10 µM. P62877+Q13616. in vitro K48 di-Ub FRET, acceptor:donor ratio, 45 min; in the data active = inhibition above about 25%
Target sequence (P62877 whole entry, looked up): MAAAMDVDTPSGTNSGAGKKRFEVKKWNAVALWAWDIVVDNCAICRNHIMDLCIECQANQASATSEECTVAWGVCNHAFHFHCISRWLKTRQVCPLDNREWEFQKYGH
Target sequence (Q13616 whole entry, looked up): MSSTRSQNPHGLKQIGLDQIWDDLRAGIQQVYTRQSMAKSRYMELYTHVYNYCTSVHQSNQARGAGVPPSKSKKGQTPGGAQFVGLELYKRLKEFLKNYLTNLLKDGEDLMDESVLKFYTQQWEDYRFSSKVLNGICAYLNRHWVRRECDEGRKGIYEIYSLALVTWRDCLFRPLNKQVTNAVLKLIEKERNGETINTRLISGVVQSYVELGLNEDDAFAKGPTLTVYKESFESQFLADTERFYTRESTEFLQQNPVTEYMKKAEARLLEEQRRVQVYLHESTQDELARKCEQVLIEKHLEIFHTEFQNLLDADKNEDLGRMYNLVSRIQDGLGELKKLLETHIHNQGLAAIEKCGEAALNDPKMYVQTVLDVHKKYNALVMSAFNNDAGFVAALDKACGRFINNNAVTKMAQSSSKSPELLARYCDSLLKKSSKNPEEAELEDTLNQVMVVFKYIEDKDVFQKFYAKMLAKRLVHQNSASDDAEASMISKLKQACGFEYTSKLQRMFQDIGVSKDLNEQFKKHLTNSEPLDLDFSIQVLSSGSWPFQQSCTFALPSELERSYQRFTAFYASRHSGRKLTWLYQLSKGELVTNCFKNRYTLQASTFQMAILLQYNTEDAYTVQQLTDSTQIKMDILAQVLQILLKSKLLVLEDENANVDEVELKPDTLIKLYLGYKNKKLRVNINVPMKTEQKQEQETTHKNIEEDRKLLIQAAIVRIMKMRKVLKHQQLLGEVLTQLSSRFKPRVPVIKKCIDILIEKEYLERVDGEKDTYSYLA
Each line names hits and unclear results; the compound was inactive in the other large screens.

O=C(/C=C/c1ccco1)NCc1cccc(CNC(=O)/C=C/c2ccco2)c1	RBX1-CUL1 inh 96.8
CCn1cc(-c2nc(CNC(C)=O)cc(=O)[nH]2)c2ccccc21	none
O=C(Cc1ccccc1Cl)N1CCN(c2ncccn2)CC1	none
Cc1ccc(NC(=O)/C=C/c2ccco2)cc1F	none
Cc1cc(Cl)ccc1OCC(=O)NCCC(c1ccccc1)c1ccccc1	none
Cc1nc(CNCC2(O)CCCN(CC3CCCCC3)C2=O)cs1 (centres undefined)	none
CCN(CC)c1ccc(C=C2C(=O)N(c3ccccc3)C(=O)N(c3ccccc3)C2=O)cc1	none
COc1cc(Cl)cc(/C=C2\SC(=N)NC2=O)c1OC	none
O=C(NCCCn1ccnc1)c1cc2nc(-c3cccs3)cc(C(F)(F)F)n2n1	none
COc1cc(/C=C/CN(C)Cc2nc(-c3ccccc3NC(=O)c3ccsc3)oc2C)ccc1O	none
O=C(Nc1cc2nn(-c3ccccc3)nc2cc1Cl)c1ccc(Br)cc1	none
O=C(CN1C(=O)S/C(=C/c2ccc(-c3ccc(Cl)c(C(=O)O)c3)o2)C1=O)Nc1ccccc1	RBX1-CUL1 inh 104.0
CCCCCCCc1nn2c(N)c(C=C3C=C(Cl)C(=O)C(Cl)=C3)c(=O)nc2s1	RBX1-CUL1 inh 95
NC(=O)c1ccccc1SSc1ccccc1C(N)=O	none
O=C1NC(=S)N(c2cccc(Br)c2)C(=O)/C1=C/c1cc(I)c(O)c(I)c1	RBX1-CUL1 inh 27
Cc1ccc(S(=O)(=O)C(F)F)cc1	none
CCN(CC)C(=O)c1cc(-c2ccccn2)nc2ccccc12	none
O=C(CN1C(=O)c2ccccc2C1=O)Nc1ccc(I)cc1	none
COc1cccc(/C=C(\C#N)c2nc3ccc(C)cc3[nH]2)c1	none
COc1ccc(C(=O)c2sc3nc(-c4cccs4)cc(-c4cccs4)c3c2N)cc1	none
CCOC(=O)c1sc(N2C(=O)C=CC2=O)c(C#N)c1C	RBX1-CUL1 inh 72
COCCN1C(=O)/C(=C/c2ccc(-c3ccc(C(=O)O)c(Cl)c3)o2)SC1=Nc1ccccc1	none
CC1CCc2nc(NC(=O)CSc3nc4ccccc4s3)sc2C1 (centres undefined)	none
Fc1ccc(-c2nnc3c(Cl)nc4ccccc4n23)cc1	none
CCOc1ccc(S(=O)(=O)N2CCC(Cc3ccccc3)CC2)cc1	RBX1-CUL1 inh 59
Cc1ccc(-c2csc(NC(=O)C3CC3)n2)cc1	none
CC(Oc1ccc(Br)cc1Br)C(=O)NCCC1=CCCCC1 (centres undefined)	none
CCCCc1ccc(NC(=O)C2CCN(S(=O)(=O)c3cc(OC)ccc3OC)CC2)cc1	none
Cc1ccc(-n2nc(C(=O)N3CCCCC3)nc2-c2ccccc2)cc1	none
CCC(CC)NC(=O)C(CC)c1ccccc1 (centres undefined)	none
Cc1nc(N2CCCC2C(=O)NC2CCOC(C)(C)C2)nc2cc(S(C)(=O)=O)ccc12 (centres undefined)	none
COc1ccc(Cc2nnc(SCC(=O)Nc3cccc(C(F)(F)F)c3)o2)cc1	none
CCCNC(=O)c1nnn(-c2ccc(OC)cc2)c1CCC	none
C=CCN1C(=O)C(CC)NC1=S (centres undefined)	none
CCCOc1ccc(CN2C(=O)NC(=O)/C(=C\c3cc(Br)c(OCC(=O)O)c(OC)c3)C2=O)cc1OC	none
COc1ccc2c(c1)C=C1C(=CC(=O)CC1(C)C)O2	RBX1-CUL1 inh 111
CCCCCCCCCCOc1ccc(N=CC=Nc2ccc(OCCCCCCCCCC)cc2)cc1	none
Cc1ccc(OCCCCCN2CCNCC2)cc1	none
O=C1NN(c2ccccc2)C(=O)/C1=C/c1ccccc1OCCCOc1ccccc1	none
Cc1cccc(OCC(=O)NCC(=O)N/N=C/c2ccc(-c3ccc(C(=O)O)cc3)o2)c1	none
COc1cc(C)ccc1OCc1nc(C(=O)NC2CCCC2)co1	none
COc1cc(/C=C2/C(=O)NN(c3ccc(C)c(Cl)c3)C2=O)ccc1OCc1ccccc1	none
CNC(=O)C1=C2SCC(C)(O)N2C(=N)C(C#N)C1c1ccccc1 (centres undefined)	none
CC1(C)CC(=O)C2=C(C1)OC(=N)C([N+](=O)[O-])C2c1ccc(C#N)s1 (centres undefined)	none
O=c1c(SCc2ccco2)c(SCc2ccco2)cnn1-c1ccccc1	RBX1-CUL1 inh 31
CCc1nnc(NC(=O)COC)s1	none
Clc1nc2ccccc2n2c(-c3ccccc3)nnc12	RBX1-CUL1 inh 25
CCOc1cc(/C=C2\C(=O)NN(c3ccc(C)c(Cl)c3)C2=O)c(Br)c(Br)c1O	RBX1-CUL1 inh 100.1
COc1ccc(CNC(C)(C)C)c(OC)c1OC	none
CCOC(=O)c1cnn2c(C(F)(F)F)cc(-c3ccc(F)cc3)nc12	none
CCCC(=O)C1=CCC2C3CCc4cc(OS(N)(=O)=O)ccc4C3CC[C@]12C (some centres undefined)	none
Cc1nnc(NC(=O)N2CCN(Cc3ccccc3C#N)CC2)s1	none
O=C(O)c1ccccc1-c1c2cc(Cl)c(=O)cc-2oc2c1CC(Cl)C(O)=C2 (centres undefined)	RBX1-CUL1 inh 129
CCN=C1CC=CC=C(C(=O)/C=C/c2ccccc2C)C1=O	RBX1-CUL1 inh 73
CCOC(=O)C1CCN(S(=O)(=O)c2ccc(OCC)cc2)CC1	none
Nc1c(C(=O)Nc2ccc(Cl)cc2Cl)sc2nc(-c3cccs3)ccc12	none
Nc1cccc2c1C(=O)N(c1cccc(F)c1)C2=O	none
CCCS(=O)(=O)c1ncc(CN(C)Cc2ccsc2)n1CC1CCCO1 (centres undefined)	none
CCN=C1CC=CC=C(C(=O)/C=C/c2ccccc2Cl)C1=O	none
CC1(O)CC(=O)C(C(=O)OCc2ccccc2)C(c2ccc(O)cc2)C1C(=O)OCc1ccccc1 (centres undefined)	none
CC(Sc1nc(-c2ccccc2)c(-c2ccccc2)[nH]1)C(=O)O (centres undefined)	none
CCN(C)c1ccc(C=C2C(=O)N(C)C(=O)N(C)C2=O)cc1	none
Cc1cc(Cl)c2c(N)c(C)cc(C)c2n1	RBX1-CUL1 inh 91
COc1ccc2nc(Cl)c(-c3nnc4c(Cl)nc5ccccc5n34)cc2c1	none
CC(=O)c1ccccc(OC(=O)c2ccccc2)c1=O	RBX1-CUL1 inh 81
N#C/C(=C\c1ccc(Cl)s1)C(N)=O	none

Screening results (PubChem BioAssay)
